An excerpt weighted towards active compounds, which were near 10% of everything screened.
RORg inh = ROR gamma (mouse) transcription inhibition | P51450 | Potency, µM (highest dose often 53.6 µM), for the others: at the highest dose activity change, negative = inhibition, actives largely listed as inhibitors | 5.4% of 310,000 active | Drosophila S2 Gal4-RORgamma UAS-luciferase reporter, 20 h; further: on the % scale 0 is the no-effect control and ±100 the full control effect; nearly all actives have a fitted effect of over 60% in size
Target sequence (P51450 whole entry, looked up, the tested form may be a part): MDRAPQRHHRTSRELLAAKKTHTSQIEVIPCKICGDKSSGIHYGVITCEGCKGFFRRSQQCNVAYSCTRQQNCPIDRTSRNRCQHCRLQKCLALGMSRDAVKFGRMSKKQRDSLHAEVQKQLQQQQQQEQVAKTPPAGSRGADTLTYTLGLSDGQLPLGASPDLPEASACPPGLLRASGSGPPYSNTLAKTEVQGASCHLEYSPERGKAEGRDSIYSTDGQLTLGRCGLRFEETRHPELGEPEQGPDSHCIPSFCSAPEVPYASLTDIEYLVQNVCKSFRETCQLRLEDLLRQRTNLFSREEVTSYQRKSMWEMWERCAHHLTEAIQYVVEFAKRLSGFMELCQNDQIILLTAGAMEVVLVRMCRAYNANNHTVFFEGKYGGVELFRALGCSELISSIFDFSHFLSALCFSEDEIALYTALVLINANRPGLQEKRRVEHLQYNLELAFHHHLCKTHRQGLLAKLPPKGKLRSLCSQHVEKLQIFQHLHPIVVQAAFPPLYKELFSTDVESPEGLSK
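Read-out: Photinus luciferase luminescence; inhibitors lower reporter signal. Insect Schneider cells with Gal4-ROR gamma fusion under metallothionein promoter, UAS reporter; 700 uM final copper sulfate induction, 20 hr, ambient temperature.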
SW480 rereplic = DNA re-replication induction in SW480 cells. SW480 DNA re-replication, Hoechst DNA content imaging, 48 h. Potency, µM (doses to about 46.1 µM), for the others: at the highest dose re-replication activation, usual class: activators. 1.8% of 340,000 active; further: % of control where 0% means no effect; nearly all actives have a fitted effect of over 55% in size
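Readout is total intensity of Hoechst-stained nuclei, excited at 405 nm and collected at 500-530 nm. Compound treatment lasted 48 hr at 37 C in 5% CO2 before staining.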
Gal4-VP16 FLuc = Gal4-VP16 reporter inhibition counter-screen; 3.5% of 310,000 active; Potency, µM (highest dose often 53.6 µM), for the others: top-dose activity, negative = inhibition, usual class: inhibitors; Drosophila S2 Gal4-VP16 UAS-luciferase, luminescence, 20 h;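 further: Gal4-VP16 expression switched on by copper sulfate through the metallothionein promoter; on the % scale 0 is the no-effect control and ±100 the full control effect; nearly all actives have a fitted effect of over 50% in size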
MCF10A rerep = induces DNA re-replication in MCF 10a normal breast cells. MCF 10A DNA re-replication, Hoechst nuclear intensity, 48 h. Potency, µM (highest dose often 46.1 µM), for the others: at the highest dose activity, positive = re-replication, usual class: activators. 2.9% of 350,000 active; further: % of control where 0% means no effect; nearly all actives have a fitted effect of over 50% in size
ELG1 repair inh = ELG1-dependent DNA repair inhibition; HEK293T ELG1-luciferase reporter, luminescence, 16 h; DNA damage induced by 5-fluorouridine; Potency, µM (doses to about 46.1 µM), for inactives: top-dose activity change, negative = inhibition, hits mostly inhibitors; 2.3% of 330,000 active; further: on the % scale 0 is the no-effect control and ±100 the full control effect; nearly all actives have a fitted effect of over 55% in size
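Cells (2,000 per well) received 5-fluorouridine plus test compound or DMSO and were incubated 16 hr at 37 °C, 5% CO2. Luciferase activity was read by luminescence 30 min after ONE-Glo addition; signal suppression marked inhibition of damage-induced ELG1 function.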
Active calls of the source: *; u = inconclusive; x = no result shown; [ ] = remark or other dose. The call rests on the fitted dose curve; in most records, active means well fitted curve in the direction sought with a large enough effect; inconclusive means small, poorly fitted or top-dose-only effect, or another doubt; inactive means no such curve, though single readings can be large; an effect the other way counts as inactive or inconclusive. Potency means the concentration at half of the fitted maximal effect.

SMILES | RORg inh | SW480 rereplic | Gal4-VP16 FLuc | MCF10A rerep | ELG1 repair inh
CCCCNC(=S)N(C)/N=C/c1sc(N2CCCCC2)nc1-c1cccs1 | 11µM* | -3% | -5% | 3% | 4%
Cc1nnc(C)n1/N=C/c1ccc(-c2ccccc2Cl)o1 | -9% | -1% | 1% | 4% | u
Cn1c(-c2ccccc2)cc2c3no[n+]([O-])c3ccc21 | 6.3µM* | 3.7µM* | u | u | 5%
CCC(C)(C)c1ccc(Oc2cccc(C(=O)O)c2)cc1 | -26% | -4% | u | u | u
CCCS(=O)(=O)N1CCCC(C(=O)NCCc2cccc(C)c2)C1 (centres undefined) | -5% | -5% | -6% | 1% | 0%
Cc1cccc2sc(NC(=O)C3CCN(C(=O)c4ccco4)CC3)nc12 | 21% | 3% | -4% | 16% | 13µM*
COc1cc(CCC(=O)Nc2ncc(C)s2)cc(OC)c1OC | 35% | -13% | -10% | -5% | 12%
CC1COC(=O)O1 (centres undefined) | 0% | x | -6% | x | x
N#Cc1ccccc1OCC(=O)OCC(=O)NC1CCS(=O)(=O)C1 (centres undefined) | x | -4% | x | 0% | -1%
COc1ccc(NC(=O)Cc2ccc(C)c(C)c2)cc1S(=O)(=O)N1CCCCC1 | x | -5% | x | 0% | 26µM*
CCc1ncc(CN2CCCCC2C(=O)Nc2ccc(Oc3ccccc3)nc2)cn1 (centres undefined) | 6% | 1% | 1% | 5% | -3%
Cc1ccc(C(=O)OCC(=O)NCc2ccco2)cc1C | x | -5% | x | -11% | u
COc1cc(CN(C)C(C)C(=O)Nc2ccc([N+](=O)[O-])cc2Cl)ccc1OC(F)F (centres undefined) | 28% | 3% | -3% | 7% | 16µM*
CC(=O)c1sccc1NC(=O)c1ccccc1C(=O)O | 8% | -7% | -3% | 2% | 8%
CC(=O)Nc1ccc(C=NNc2ccc([N+](=O)[O-])cc2S(=O)(=O)Nc2ccccc2C(=O)O)cc1 | x | 148% | x | 21µM* | u
Cc1sc(-n2c(C)cc(/C=C3\SC(=S)NC3=O)c2C)c(C#N)c1C | u | 8.2µM* | u | -2% | 28%
Cc1sc(NC(=O)/C=C/c2ccco2)c(C(=O)OC(C)C)c1C | u | -4% | 16µM* | 1% | 15%
CC(C)[C@@H](OCc1ccccc1)[C@H](C)/C=N\O[C@@H](C)c1cn([C@H](CO)Cc2ccccc2)nn1 | -9%[10 µM] | x | 1%[10 µM] | x | x
CCN(CC1CCCO1)C(=O)CCc1nnc(CCc2ccccc2OC)o1 (centres undefined) | 11% | 1% | 13% | 0% | -1%
Cc1nnc(SCC(=O)N/N=C/c2cn(-c3ccccc3)nc2-c2ccccc2)n1-c1ccccc1 | u | 17% | -3% | u | u
CCOc1ccc(S(=O)(=O)N(CC(=O)NN=C2CCN(C)CC2)c2ccc(C)cc2)cc1 | 3% | 3% | 1% | 0% | -1%
Cc1ccc2[nH]c(O)c(N=Nc3nc4ccccc4s3)c2c1 | 2.8µM* | 1% | -2% | -9% | u
Cc1nnc(N2C(=O)C(=O)/C(=C(/O)c3ccc4c(c3)OCCO4)C2c2ccc([N+](=O)[O-])cc2)s1 (centres undefined) | 2% | x | 13% | x | u
CCOP(=O)(OCC)c1ccc2c(c1)C(=O)c1ccccc1CC2 | x | -6% | x | -2% | 20%
COc1cccc(N2C(=O)C3CCCN3C2=S)c1 (centres undefined) | -1% | u | 3% | u | -21%
SMILES | RORg inh | SW480 rereplic | Gal4-VP16 FLuc | MCF10A rerep | ELG1 repair inh
CC1CCN(S(=O)(=O)c2ccc3c(c2)c(=O)c(C(=O)NCc2ccco2)cn3C)CC1 | 68% | 4% | -3% | 12% | 18µM*
O=C1NC(SCCCF)=N/C1=C/c1ccc(-n2cncn2)cc1 | 7% | 1% | -11% | u | 4%
CCOC(=O)c1sc(NNC(=O)c2ccc(C)cc2)nc1C | 0.79µM* | -11% | u | 26µM* | -29%
CCOc1ccc(NC(=O)N(CCN2CCOCC2)Cc2ccc3c(c2)CCCN3CC)cc1 | 12% | -2% | -2% | 7% | u
O=C(OCC(=O)N1CCc2ccccc21)c1ccncc1 | x | -14% | x | -1% | 7%
COc1ccc(-c2nc3cc(C)ccn3c2NCc2ccc3c(c2)OCO3)cc1 | 7.1µM* | 0% | u | 24% | -15%
COc1ccc(-c2cc(C(=O)Nc3cccc(S(=O)(=O)NCc4ccco4)c3)c3ccccc3n2)cc1OC | 6% | u | 3% | 12µM* | 5.2µM*
O=C1C2CC=CCC2C(=O)N1c1n[nH]c(Cc2ccccc2)n1 (centres undefined) | -26% | 2% | -4% | 7.3µM* | 1%
Cc1ccc(Cn2c(C(C)Nc3nc(-c4ccc(F)cc4)cs3)nc3cc(C(F)(F)F)ccc32)cc1 (centres undefined) | x | 0% | x | 1% | x
Cc1ccc(N(CC(=O)NCC2CCCO2)C(=O)CCC(=O)Nc2nccs2)cc1 (centres undefined) | -6% | 2% | 18% | 0% | 11%
CCOc1ccccc1N1CC(C(=O)N(CC)CC(=O)Nc2ccc3c(c2)OCCO3)CC1=O (centres undefined) | x | 2.3µM* | x | 2% | 7%
O=C(O)COc1ccc(Br)cc1/C=N\Nc1ccccn1 | 2.2µM* | 18% | -21% | 0% | 1%
O=C(COC(=O)c1ccccc1NS(=O)(=O)c1ccc(Cl)cc1)NCc1ccccc1 | u | 8% | u | u | u
CSc1nc2ccccc2cc1/C=C(\C#N)c1cccc(C)c1 | 16% | u | -1% | 10µM* | -2%
CC(=O)Nc1sc2c(c1C#N)CCC(C)C2 (centres undefined) | -1% | -3% | 5% | 1% | u
Cc1c(CCC(=O)N[C@@H](CC(C)C)C(=O)O)c(=O)oc2cc3oc4c(c3cc12)CCCC4 | 0.63µM* | u | u | -1% | u
O=C(Cc1ccccc1)Nc1ccc2c(c1)OC1(CCCC1)O2 | x | -3% | x | 13% | u
Cc1ccc(Nc2nnc(SCC(=O)c3ccc(Br)s3)s2)c(C)c1 | 35µM* | 2% | u | 4% | 9%
COC(=O)/C=C/S(=O)(=O)c1ccc(NC(C)=O)cc1 | 5µM* | -4% | 5µM* | 0% | u
C/C(=N\NC(=O)CN1CCN(Cc2ccc(C)cc2)CC1)c1ccncc1 | -35% | -6% | -12% | -3% | 8%
Cc1ccc(NC(=O)c2ccccc2O)cc1 | u | -13%[9.22 µM] | u | 13% | u
Cc1cc(C(=O)Nc2nc3ccc(Cl)cc3s2)nn1C | u | 6.5µM* | -14% | 0% | u
Cc1ccc2c(CN3CCN(S(=O)(=O)c4ccccc4C(F)(F)F)CC3)cc(=O)oc2c1C | x | -17% | x | 22% | 16µM*

Screening data from PubChem.
